PubChem BioAssay (NCI)
This is part of a sample that, as a whole, favours compounds with a hit. Of some 83,000 tested, about 20% had one in any assay.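 Activity criterion: percent growth below 10, measured after cells in 96-well plates were exposed to a single compound concentration for 48 hours.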 Values without a mark were called inactive. Calls of active or inactive are those of the source.

Assays:
Assay in all cases: NCI-60 one-dose screen, 48 h (100 = growth as untreated, 0 = no growth, -100 = all killed)
Details in all cases: 10 µM unless noted
NCI-H23 lung = test system: NCI-H23 lung
NCI-H322M lung = test system: NCI-H322M lung
HOP-62 NSCLC = test system: HOP-62 NSCLC
NCI-H460 lung = test system: NCI-H460 lung
HOP-92 NSCLC = test system: HOP-92 NSCLC
NCI-H522 lung = test system: NCI-H522 lung
A549/ATCC NSCLC = test system: A549/ATCC NSCLC
786-0 renal = test system: 786-0 renal
COLO 205 colon = test system: COLO 205 colon
NCI-H226 lung = test system: NCI-H226 lung

Compound	growth (NCI-H23 lung)	growth (NCI-H322M lung)	growth (HOP-62 NSCLC)	growth (NCI-H460 lung)	growth (HOP-92 NSCLC)	growth (NCI-H522 lung)	growth (A549/ATCC NSCLC)	growth (786-0 renal)	growth (COLO 205 colon)	growth (NCI-H226 lung)
COc1ccc(N2CCC(=S)NC2=S)cc1	99.2%	105%	108%	107%	104%	87.4%	99.8%	103%	108%	–
CCN1C(=O)N(CC)C2Nn3c(s/c(=C\c4ccccc4Br)c3=O)=NC21 (stereo not given)	25.6%	46.7%	–	4.16% (active)	–	-12.8% (active)	12.7%	25.3%	14.4%	57.5%
CC1=C(C(=O)Nc2ccccc2)C(c2ccc3c(c2)OCO3)NC(=S)N1 (stereo not given)	97.9%	107%	121%	113%	112%	87.9%	108%	101%	–	–
CN(C)c1ccc(/C=C(\C#N)c2cc3ccccc3[nH]2)cc1	28.4%	38.4%	28.7%	13.3%	26.4%	-9.55% (active)	41.4%	32.9%	4% (active)	–
Cc1c2ccncc2c(C)c2c1c1cc(CO)ccc1n2C	6.65% (active)	3.23% (active)	-19.6% (active)	-35.4% (active)	–	21.1%	2.79% (active)	1.95% (active)	-39% (active)	–
CCN1CCN(CCNc2nccc(-c3c(-c4ccc(F)c(OC)c4)nc4sccn34)n2)S1(=O)=O	78.2%	83.4%	87.7%	56.1%	54.4%	63%	73.3%	102%	62.3%	–
O=C(O)COc1ccc(Cl)c(Cl)c1	99%	120%	100%	109%	90.2%	102%	107%	104%	115%	–
Nc1ncnc2c1N=C(c1ccc3c(c1)OCO3)CC(c1cccc(Nc3ccnc4cc(C(F)(F)F)ccc34)c1)N2 (stereo not given)	84.2%	94.3%	84.5%	90.7%	53.8%	73.6%	68.6%	82.5%	115%	–
CN1CCN(C(=O)[C@@]2(C)CC[C@]3(C)CC[C@]4(C)C(=CC[C@@H]5[C@@]6(C)CCC(=O)NC(C)(C)[C@@H]6CC[C@]54C)[C@@H]3C2)CC1	61.8%	70.7%	62.8%	31.8%	15.9%	74.8%	51.9%	47.9%	7.65% (active)	–
CN1CCN(C(=O)C(C)(C)c2ccc(C(=O)Nc3cn4cc(-c5ccncc5)ccc4n3)cc2)CC1	10.1%	17%	4.05% (active)	10.8%	3.02% (active)	-1.24% (active)	10.2%	-19.9% (active)	2.48% (active)	–
COc1ccc(C(=O)Cn2c(C(=O)c3ccc(OC)cc3)nc3ccccc32)cc1	50.5%	76.6%	37.8%	10.5%	45.2%	-27.7% (active)	41.3%	36.3%	38.8%	–
CC1C(/C=N/NC(N)=S)C(C#N)(C#N)C1(C#N)C#N (stereo not given)	101%	102%	105%	99.8%	92.9%	99.4%	100%	104%	115%	–
C=C(C)[C@@H]1CC[C@]2(C(N)=O)CC[C@]3(C)[C@H](CC[C@@H]4[C@@]5(C)CC[C@H](OCCC#N)C(C)(C)[C@@H]5CC[C@]43C)[C@@H]12	91.3%	73.3%	95%	79%	78.1%	77.5%	74.6%	94.8%	86.1%	–
S=c1[nH]c(=S)c2c(-c3ccccc3)c(-c3ccccc3)oc2[nH]1	97.8%	118%	92.6%	108%	100%	97.5%	95.7%	103%	120%	–
Cc1ccc2nc(NC(=O)CSc3nc(-c4ccccc4)c(C#N)c4nnnn34)sc2c1	103%	108%	–	104%	106%	89.4%	104%	114%	121%	94.7%
Cc1ccc(NC(=O)Cn2c(Br)nc3c2c(=O)n(C)c(=O)n3C)cc1	22.7%	30.6%	–	14.6%	-2.3% (active)	62.6%	27.1%	-67.1% (active)	19.5%	–
CC1CCN(C(=S)SCC(=O)NC(=O)c2ccccc2)CC1	102%	105%	96.7%	110%	107%	83.3%	105%	103%	104%	–
COc1ccccc1C(=O)Nc1cccc(NC(=O)c2ccoc2C)c1	47.5%	59.5%	49.5%	13.9%	47.2%	13.9%	28.2%	32.9%	39.2%	–
CCNc1ccc(-c2nc3ccccc3n3cccc23)cc1	79.6%	76.7%	83.4%	88.8%	63.7%	71.3%	75.6%	86%	95.2%	–
C=C1CC[C@@H]2[C@](C)(COC(C)=O)[C@H](OC(C)=O)CC[C@@]2(C)[C@@H]1CC(Nc1ccc(S(=O)(=O)NC(C)=O)cc1)C1=CCOC1=O (stereo not given in full)	7.36% (active)	35.3%	–	5.29% (active)	21%	-63.2% (active)	27.9%	-66% (active)	-32.7% (active)	-52.3% (active)
O=C(NCc1cccc(CNC(=O)Nc2nc3ccccc3[nH]2)c1)Nc1nc2ccccc2[nH]1	-65.1% (active)	-7.92% (active)	-46.2% (active)	-52.9% (active)	-27.7% (active)	1.54% (active)	-42.5% (active)	-42.8% (active)	-2.34% (active)	–
Cc1ccc(/C=C/C(=O)Nc2ncc(Cc3ccc(F)cc3)s2)o1	75.2%	59.4%	55.1%	30.4%	77.8%	38%	49%	66.5%	31.8%	–
CCCCCCCC/C=C\CCCCCCCCOc1ccc(CC(=O)NCC[N+]2(C)CCOCC2)cc1	78.9%	88.1%	30.7%	54.9%	66.5%	69.5%	88.7%	67.7%	-14.8% (active)	–
CNC(C)[C@H]1CCC2C3CC=C4C(=O)[C@@H](NC(=O)C=C(C)C)CC[C@]4(C)C3CC[C@@]21C (stereo not given in full)	30.1%	13.9%	-4.38% (active)	-24.6% (active)	9.2% (active)	58.5%	30.3%	3.96% (active)	-82.4% (active)	–
CC1C=CC(OC(=O)C(C)(O)CCC(O)(C(=O)OC2CC(O)C(C(C)C)CC2(C)O)C(C)C)(C(C)C)CC1 (stereo not given)	-70.5% [4.63 µM] (active)	-89.9% [4.63 µM] (active)	-68.7% [4.63 µM] (active)	-69.3% [4.63 µM] (active)	–	-76.7% [4.63 µM] (active)	-78.2% [4.63 µM] (active)	-88.5% [4.63 µM] (active)	-68.3% [4.63 µM] (active)	–
CCOC(=O)c1nn(CC(O)c2ccccc2)c(NC(=O)Nc2cccc(F)c2)c1C (stereo not given)	108%	98.9%	–	96.3%	–	84.7%	87.9%	99.7%	106%	–
Cc1ccc2nc(/C(C#N)=C(/CCCO)NC(Cc3ccccc3)C(=O)OCc3ccccc3)[nH]c(=O)c2c1 (stereo not given)	43%	94.4%	88.2%	110%	108%	112%	114%	93.9%	87.8%	–
NC(=O)c1c(NC(=O)c2cccc(C(F)(F)F)c2)sc2c1CCC(=O)C2	-2.9% (active)	61.6%	28.2%	5.67% (active)	-45.1% (active)	-37.6% (active)	17%	17.8%	-51.2% (active)	–
